The values below come from PubChem BioAssay.

A short description of assay [1]: P. berghei load reduction in hepatocytes – cell-based, HepG2, luciferase luminescence, HepG2 viability, primary screen (AID 624349).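 Also: 100% = mean of DMSO negative control wells on the same plate.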 Conditions: P. berghei liver stage in HepG2, luciferase luminescence, concentration not given here; parasite load remaining: stronger effect = lower value; viability: measured here: HepG2 viability without parasites.
Assay [2] in a line: viability loss with induced miR-34 in A549 – imaging, A549 dox-inducible miR-34, nuclei and caspase counts, primary screen (AID 1347080;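 active = compounds whose cell count with miR-34 switched on is under 0.7 times the count with it off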). The following applies: A549 miR-34 inducible, Hoechst nuclei count, 48 h.
The nature of assay [3]: compounds altering viability of human ES cells (AID 493140; call rule not given here;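 also: cells exposed to compounds for four days before counting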). The following applies: human embryonic stem cell survival screen; stronger effect = higher value.
The nature of assay [4]: chitosan synthesis blockers in C. neoformans – flow cytometry, Cibacron Brilliant Red staining (AID 1347148; call rule not given here;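 also: compound exposure lasted three days at 37 degrees C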). Conditions: Cryptococcus neoformans chitosan, stronger effect = lower value; at 10 µM unless noted.
Assay [5] can be described thus: MELAS cybrid and Rieske KO viability enhancers – cell-based, MELAS cybrids, Rieske KO mouse fibroblasts, CellTiter-Glo, primary screen (AID 1508586;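 active = mean z-score across replicates of 1.96 or higher in either the MELAS or the Rieske mutant cell line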;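 also: z relative to plate mean and SD of compound and empty wells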). Conditions: low glucose.
Assay [6] can be described thus: blockers of cellular phospholipid synthesis – cell-based, LOPAC library, screen 4, primary screen (AID 1347384; call rule not given here). Conditions: animal cells, phospholipid biosynthesis inhibition screen; at 10 µM.
Where [7] appears, read: measured here: relative caspase fold change +Dox/-Dox.
The mark [8] stands for this setting: measured here: total cells with miR-34 induction, stronger effect = lower value.
[9] abbreviates: measured here: total cells without miR-34 induction.
Setting [10] is: stronger effect = lower value, cell number ratio, induced over uninduced.

Where “and” joins values, the source holds several entries; their conditions need not be identical. Equal values may be shown once. Calls of active or inactive are those of the source. Rule as the data show it, unless noted: active = parasite load remaining mostly below about 12% (no sharp cut-off); inactive = mostly above about 10%.

For orientation: viability means a read-out of living cells in per cent, often relative to untreated cells. In the case of `COc1cc(C(=O)OC2C[C@H]3CC[C@@H](C2)N3C)ccc1O` (stereo partly specified), the parasite load remaining in assay [1] was 90.6% (inactive). The viability in assay [1] is 98.9%. Further, the fold change in assay [2] (stronger effect = lower value) was 0.903 (inactive); in assay [2] (setting [7]), 1.48. In addition, the cell count came out at 8240 in assay [2] (setting [8]) and 9120 in assay [2] (setting [9]).

`COc1cc2c(c(OC)c1OC)-c1ccc(O)c(=O)cc1[C@@H](N)CC2`: the parasite load remaining in assay [1] was 106% (inactive). Moreover, the viability in assay [1] was 105%. For the same compound, the fold change in assay [2] (setting [10]) is 0.884 (inactive); in assay [2] (setting [7]) it was 1.33. The cell count came out at 5720 in assay [2] (setting [8]) and 6460 in assay [2] (setting [9]).

Consider `CN(C)[C@@H]1C(=O)C(C(N)=O)=C(O)[C@@]2(O)C(=O)C3=C(O)c4c(O)ccc(Cl)c4[C@@](C)(O)C3C[C@@H]12` (stereo partly specified), for which the parasite load remaining in assay [1] is 51% (inactive). In assay [1], the viability was found to be 46.7%. In addition, the fold change in assay [2] (setting [10]) was 0.828 (inactive); in assay [2] (setting [7]), 1.43. Further, the cell count in assay [2] (setting [8]) came out at 7670; in assay [2] (setting [9]), 9260.

As to `CC1=CC(=O)C2=C(C)C[C@H](O)[C@@H]3[C@H](OC(=O)[C@H]3C)[C@@H]12`, in assay [3], the survival is 7.92 (inactive). Also, the parasite load remaining in assay [1] was 98.5% (inactive). In assay [1], the viability was found to be 100%. Further, the fold change in assay [2] (stronger effect = lower value) is 0.829 (inactive); in assay [2] (setting [7]) it was 1.6. Moreover, the figures for the cell count in assay [2] (setting [8]) and in assay [2] (setting [9]) were 8050 and 9720, respectively.

Consider `C=C1[C@@H]2CC[C@H]3[C@]4(C)C[C@H](O[C@H]5O[C@H](CO)[C@@H](OS(=O)(=O)O)[C@H](OS(=O)(=O)O)[C@H]5OC(=O)CC(C)C)C[C@@H](C(=O)O)[C@H]4CC[C@]3(C2)[C@H]1O`, for which the parasite load remaining in assay [1] was 72.2% (inactive). Besides, in assay [1], the viability was 97.4%. Also, the fold change in assay [2] (setting [10]) is 0.879 (inactive); in assay [2] (setting [7]), 0.935. The cell count in assay [2] (setting [8]) turned out to be 8890; in assay [2] (setting [9]), 10100.

`CCN1C[C@]2(COC)CC[C@H](OC)[C@@]34C1[C@]1(OCO[C@@]15C[C@H](OC)[C@H]1C[C@@H]3[C@@H]5[C@H]1OC)[C@@H](O)[C@H]24`: the parasite load remaining in assay [1] is 79.2% (inactive). Also, the viability in assay [1] is 96.3%. In addition, the fold change is 0.844 (inactive) in assay [2] (setting [10]) and 1.35 in assay [2] (setting [7]). In addition, the results for the cell count in assay [2] (setting [8]) and in assay [2] (setting [9]) were 8580 and 10200, respectively.

Take `CO[C@H]1C=C2CCN(C)[C@H]2C2c3cc4c(cc3C(=O)O[C@@H]21)OCO4` (stereo partly specified): the parasite load remaining in assay [1] is 64.2% (inactive). Also, the viability in assay [1] is 100%. The fold change was 0.936 (inactive) in assay [2] (setting [10]) and 0.836 in assay [2] (setting [7]). Further, the cell count in assay [2] (setting [8]) turned out to be 9140; in assay [2] (setting [9]) it was 9770.

Take `COc1ccc(C(=O)OC2C[C@H]3CC[C@H](C2)N3C)cc1OC` (stereo partly specified): the parasite load remaining in assay [1] is 72.9% (inactive). The viability in assay [1] is 108%. The fold change in assay [2] (setting [10]) was 0.888 (inactive); in assay [2] (setting [7]) it was 1.53. Further, the cell count was determined as 9600 in assay [2] (setting [8]) and 10800 in assay [2] (setting [9]).

Consider `C=C1[C@@H](O)[C@]23C[C@@H]1[C@@H](O)C[C@H]2[C@@]12C4[C@@H]3C[C@@H]1[C@@](C)(CC[C@@H]2O)CN4CC`, for which, in assay [1], the parasite load remaining was 76.8% (inactive). Further, the viability in assay [1] was 104%. In addition, the fold change in assay [2] (setting [10]) is 0.894 (inactive); in assay [2] (setting [7]), 0.861. Besides, the cell count in assay [2] (setting [8]) worked out at 8910; in assay [2] (setting [9]), 9970.

On to `CCN1C[C@]2(COC)CC[C@H](O)[C@]34C1[C@H](C[C@H]23)[C@@]1(O)C[C@H](OC)[C@H]2C[C@@H]4[C@@H]1[C@H]2OC(C)=O`, for which the parasite load remaining in assay [1] was 81.9% (inactive). For the same compound, the viability in assay [1] was found to be 71.5%. The fold change was 0.961 (inactive) in assay [2] (setting [10]) and 0.467 in assay [2] (setting [7]). Besides, the values for the cell count in assay [2] (setting [8]) and in assay [2] (setting [9]) were 9850 and 10200, respectively.

As for `CCN1C[C@]2(C)CC[C@H](O)[C@]34C1[C@H](C[C@H]23)[C@@]1(O)C[C@H](OC)[C@H]2C[C@@H]4[C@@H]1C2O` (stereo partly specified), in assay [1], the parasite load remaining is 57.3% (inactive). The viability in assay [1] amounted to 100%. Also, the fold change is 0.863 (inactive) in assay [2] (setting [10]) and 1.17 in assay [2] (setting [7]). The figures for the cell count in assay [2] (setting [8]) and in assay [2] (setting [9]) were 9000 and 10400, respectively.

With `C[C@H]1CCC2(NC1)O[C@H]1C[C@H]3[C@@H]4CC[C@H]5C[C@@H](O[C@@H]6O[C@H](CO)[C@H](O[C@@H]7O[C@H](CO)[C@@H](O)[C@H](O[C@@H]8OC[C@@H](O)[C@H](O)[C@H]8O)[C@H]7O[C@@H]7O[C@H](CO)[C@@H](O)[C@H](O)[C@H]7O)[C@H](O)[C@H]6O)CC[C@]5(C)[C@H]4CC[C@]3(C)[C@H]1[C@@H]2C` (stereo partly specified), the parasite load remaining in assay [1] is 1.56% (inactive). In assay [1], the viability turned out to be 9.75%. Moreover, the fold change in assay [2] (setting [10]) is 0.761 (inactive); in assay [2] (setting [7]), 0.652. Further, the results for the cell count in assay [2] (setting [8]) and in assay [2] (setting [9]) were 430 and 564, respectively.

`O[C@@H]1[C@@H](O)[C@H](O)CN2CC[C@@H](O)[C@@H]12`: the fold fluorescence in assay [4] was 5.17 [at 264.3 µM] (inactive).

For `NCCC(O)C(=O)N[C@@H]1C[C@H](N)[C@@H](OC2O[C@H](CN)[C@@H](O)[C@H](O)[C@H]2N)[C@H](OC2O[C@H](CO)C(O)[C@H]2O)[C@H]1O` (stereo partly specified), the parasite load remaining in assay [1] was 106% (inactive). The viability in assay [1] was determined as 91%. For the same compound, the fold change was 0.815 (inactive) in assay [2] (setting [10]) and 1.54 in assay [2] (setting [7]). In addition, the cell count was found to be 7990 in assay [2] (setting [8]) and 9800 in assay [2] (setting [9]).

In the case of `COC1=CC(=O)O[C@@H](/C=C/c2ccccc2)C1`, the survival in assay [3] was 16.6 (inactive). In addition, in assay [1], the parasite load remaining was 26.1% (inactive) and 89.1% (inactive). The viability in assay [1] is 46.2% and 90.2%. The fold change in assay [2] (stronger effect = lower value) is 0.899 (inactive); in assay [2] (setting [7]), 1.34. Besides, the cell count turned out to be 8920 in assay [2] (setting [8]) and 9920 in assay [2] (setting [9]).

For `COC(=O)[C@]1(O)C[C@@H]2O[C@@]1(C)n1c3ccccc3c3c4c(c5c6ccccc6n2c5c31)C(=O)NC4`, in assay [1], the parasite load remaining is 43.2% (inactive) and the viability came out at 53.6%. Further, the fold fluorescence in assay [4] was 6.41 [at 10.7 µM] (inactive).

For the compound `C=C1[C@@H](O)C2O[C@@]3(CCC2O[C@@H]1C(O)C[C@H](C)C1O[C@@]2(CCCCO2)CC[C@H]1C)CC[C@@H](/C=C/[C@@H](C)[C@@H]1CC(C)=C[C@@]2(O[C@H](C[C@@](C)(O)C(=O)O)CCC2O)O1)O3` (stereo partly specified), the fold fluorescence in assay [4] is 14.3 [at 6.2 µM] (inactive).

`COCCCOc1ccnc(CS(=O)c2nc3ccccc3[nH]2)c1C` (stereo unspecified): the z-score was 1.01 (inactive) in assay [5] (MELAS cybrid survival, CellTiter-Glo 48 h, stronger effect = higher value) and 0.105 in assay [5] (Rieske KO mouse fibroblast survival, CellTiter-Glo 72 h).

For `CC(C)[C@@]1(O)[C@H](OC(=O)c2ccc[nH]2)[C@]2(O)[C@]3(C)C[C@@]4(O)O[C@]5([C@@H](O)[C@H](C)CC[C@@]35O)[C@]2(O)[C@@]41C`, in assay [4], the fold fluorescence is 3.48 [at 101.3 µM] (inactive).

As for `N[C@H]1CCc2cc(O)c(O)cc2C1`, the fold fluorescence in assay [4] is 4.25 [at 279 µM] (inactive).

As for `CC1(C)[C@@H](O)C[C@H]2[C@](C)(O)[C@@H]3CCC4[C@@H](O)[C@@]3(C[C@@H](O)[C@@]21O)C[C@@]4(C)O`, in assay [4], the fold fluorescence is 2.34 [at 135 µM] (active).

Turning to `CCN1C[C@]2(COC)C(O)C[C@H](OC)[C@]34C1[C@H]([C@H](OC)[C@H]23)[C@]1(OC(C)=O)[C@H]2[C@@H](OC(=O)c3ccccc3)[C@@](O)(C[C@H]24)[C@@H](OC)[C@@H]1O` (stereo partly specified), in assay [4], the fold fluorescence was 4.31 [at 77.4 µM] (inactive).

In the case of `CC(C)[C@@H]1NC(=O)[C@H](C(C)C)OC(=O)[C@@H](C(C)C)NC(=O)[C@@H](C)OC(=O)[C@@H](C(C)C)NC(=O)[C@H](C(C)C)OC(=O)[C@@H](C(C)C)NC(=O)[C@@H](C)OC(=O)[C@H](C(C)C)NC(=O)[C@H](C(C)C)OC(=O)[C@H](C(C)C)NC(=O)[C@H](C)OC1=O`, in assay [4], the fold fluorescence is 7.5 [at 45 µM] (inactive).

`[Cl][Pt].[NH2-].[NH2-].c1ccncc1`: the compound was classed as inactive in assay [6].

Regarding `CCCCCCCCCCCCCCCC(=O)OC[C@@H](COP(=O)([O-])OCC[N+](C)(C)C)OC(C)=O`, the fold fluorescence in assay [4] was 4.75 (inactive).

As for `C=C1[C@@H](C)[C@H]2[C@H](Cc3ccccc3)NC(=O)[C@]23[C@H](OC(C)=O)/C=C/[C@](C)(O)C(=O)[C@@H](C)C/C=C/[C@H]3[C@@H]1O`, in assay [4], the fold fluorescence was 11.8 [at 98.5 µM] (inactive).
